Results reported in PubChem BioAssay AID2685 (National Center for Advancing Translational Sciences (NCATS), 2010).
Screen size: about 320,000 compounds; about 2,100 (0.66%) were called active. Roughly 53% stayed inconclusive and do not appear here. Calls follow the shape of the dose curve; as a rule, active = well fitted inhibition curve with a large enough effect in the signal ratio, with a control signal flat (not every such curve was filed as active); inconclusive = small, poorly fitted or top-dose-only effect, or effect the other way, or a change in a side signal; inactive = flat fitted curve, though single readings scatter; the % refers to the signal ratio. Shown is part of a subset that was picked to be rich in actives.

Assay: qHTS Assay for Lipid Storage Modulators in Drosophila S3 Cells;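 as to cell number change: cells counted by Cell Tracker Red CMTPX staining in the red channel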; as to lipid storage change, negative = inhibition: % is scaled to controls: 0 for no effect and ±100 for the full control effect
Settings: BODIPY lipid droplet fluorescence, 18-24 h, cells fed with added oleic acid; cell number change: measured here: cell count max response; series mostly up to 46.1 µM; lipid storage change, negative = inhibition: at the top concentration
Outline: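 Drosophila S3 cells loaded with oleic acid (400 uM, as added) and compounds at several concentrations; lipid droplets imaged by 488-nm laser-scanning cytometry, 500–530 nm intensity and object ratio to cell channel. Percent activity normalized to 20 uM Triacsin C.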
Potency is read from the fitted curve at half-maximal effect.

SMILES	lipid storage change, negative = inhibition	cell number change [%]	Potency	outcome
C[C@H](NC(=O)c1nc[nH]c1C(=O)N[C@@H](C)C(=O)OC(C)(C)C)C(=O)OCc1ccccc1	-8.74% (inactive)	0.898		
CC(O)/C=C/c1ccc2ccccc2n1 (centres undefined)		-12.5		inactive
O=C(Nc1ccccc1NC(=O)c1ccco1)c1ccccc1		-10	1.46 µM (active)	
CCc1cc(=O)oc2cc(OCC(=O)NCCCN3CCCC3=O)c(Cl)cc12		11.6	16.4 µM (active)	
COC(=O)CSc1nc(N2CCOCC2)c2c(c1C#N)CC(C)(C)N(C)C2		15.3		inactive
CCCC(C(=O)NCCC(C)C)N(Cc1ccc(F)cc1)C(=O)c1snc(C(N)=O)c1N (centres undefined)	3.86% (inactive)	-7.77		
COc1ccc(CN2C(=O)c3cccnc3C2=O)cc1S(=O)(=O)N1CCCCC1		-13.9	1.64 µM (active)	
CCCN(c1ccccc1F)S(=O)(=O)c1cc(-c2cc(C)no2)ccc1OC		-29.5	4.61 µM (active)	
Cc1ccccc1/C=C/c1cc[n+](C)cc1	5.44% (inactive)			
Cc1ccc(Cl)c(OCCCCN(C)Cc2ccccc2)c1	-10.2% (inactive)	-11.3		
Oc1nc(Nc2ccc(F)cc2)sc1/C=C1\C=Nc2ccccc21	-6.38% (inactive)	-4.17		
CCCCNC(=O)COC(=O)c1c2c(nc3ccccc13)CCC2		1.26	7.31 µM (active)	
Oc1[nH]c2ccccc2c1N=Nc1ccc(C(F)(F)F)cn1	-3.49% (inactive)	-7.88		
CC(C)Oc1ccc(N2CC(C(=O)Nc3ccc(N4CCOCC4)cc3)CC2=O)cc1 (centres undefined)		15.2		inactive
Cc1nnc(SCC(=O)N(C)c2c(N)n(Cc3ccccc3)c(=O)[nH]c2=O)n1Cc1ccccc1	-5.33% (inactive)	4.04		
CC1CC(C)CN(CCCNC(=O)C2CCCN(c3nnc(N4CCCC4=O)s3)C2)C1 (centres undefined)	-2.92% (inactive)	2.76		
Cc1ccccc1OC(C)C(=O)N1CCC(Cc2ccccc2)CC1 (centres undefined)	-2.98% (inactive)	12.1		
N#C/C(=C\c1ccc(-c2ccc(F)cc2)o1)C(=O)Nc1nc(-c2cccs2)cs1		-13		inactive
CC(C)(C)C(=O)/C=c1\s/c(=C\c2ccc(-c3ccc([N+](=O)[O-])cc3)o2)c(=O)n1CC(=O)NC(N)=O		-31.4	1.03 µM (active)	
Nc1ccc(C(=O)Nc2cccc(NC(=O)c3ccc(N)cc3)c2)cc1		-20.4		inactive
CCOc1nc(-c2ccccc2)ccc1-c1noc(-c2ccco2)n1	4.86% (inactive)	-9.76		
CCCNC(=O)Nc1nc(CC(=O)OCC)cs1	-0.813% (inactive)	-16.9		

SMILES	lipid storage change, negative = inhibition	cell number change [%]	Potency	outcome
Cc1ccc(C)c(NC(=O)C2CCCN2S(=O)(=O)c2ccc3c(c2)n(C)c(=O)c(=O)n3C)c1 (centres undefined)	1.75% (inactive)	7.23		
COc1ccccc1/C=C/C1C(C(=O)OCC(C)C)=C(C)N=C2SCCC(=O)N21 (centres undefined)	3.95% (inactive)	9.42		
CNC(=O)/C(=C\c1cccc(Oc2ccccc2)c1)NC(=O)c1ccccc1		2.1		inactive
CCOc1ccccc1NS(=O)(=O)c1ccc(OC)c(OC)c1	3.17% (inactive)	-6.31		
CCCn1c(-c2cc(OC)c(OC)c(OC)c2)nc2c1c(=O)[nH]c(=O)n2Cc1ccccc1			0.651 µM (active)	
CCOC(=O)c1[nH]c(C)c(C(=O)OCCN2C(=O)c3ccccc3C2=O)c1C		-20.4		inactive
O=C(N/N=C/c1c[nH]c2ccccc12)c1ccn(Cc2ccc(Cl)cc2Cl)n1	-4% (inactive)	-11.1		
CN(c1ccccc1)S(=O)(=O)c1cccc(NC(=O)c2ccncc2)c1		0.47		inactive
Cc1cc(C(=O)N/N=C/c2ccc(-c3cccc(Cl)c3Cl)o2)n[nH]1	2.75% (inactive)	-7.33		
COc1ccc(NC(=O)C2C3C=CC4(O3)C2C(=O)N(CCN2CCCCC2C)C4C(=O)NC2CCCC(C)C2C)cc1 (centres undefined)		-11.9		inactive
Cc1ccc(CNC(=O)C2(C)Oc3ccccc3NC2=O)cc1 (centres undefined)	18.2% (inactive)	-6.1		
O=c1[nH]c(C2CCCN(S(=O)(=O)c3ccccc3)C2)nc2c1nnn2Cc1cccc(Cl)c1 (centres undefined)		7.14	2.59 µM (active)	
Cc1cc(C)nc(SCC(=O)N/N=C/c2cccc([N+](=O)[O-])c2)n1		0.279		inactive
O=C(CN1C(=O)S/C(=C\c2ccccc2F)C1=O)NC1CCS(=O)(=O)C1 (centres undefined)	-4.85% (inactive)	-4.18		
CCC(O)C1CCN(C(=O)c2cc(COc3ccc4ncccc4c3)on2)CC1 (centres undefined)	8.73% (inactive)			
COc1cccc(NC(=O)Cn2c3ccccc3c3nc4n(c(=O)c32)CCCS4)c1	-0.494% (inactive)			
CCCN1CN(Cc2ccccc2)CC2=C1CC(C)(C)CC2=O		-2.17		inactive
CCc1cccc2c(C(=O)COC(=O)c3cccc(S(=O)(=O)N(C)C4CCCCC4)c3)c[nH]c12	-20% (inactive)	6.53		
COc1ccccc1OCc1cc(C(=O)N2CCCC(OCc3cccnc3)C2)no1 (centres undefined)	-8.97% (inactive)	8.19		
CCOc1ccccc1N1C(=O)c2ccc(S(=O)(=O)c3ccc(C(=O)O)cc3)cc2C1=O	25.3% (inactive)	24.2		
Cc1[nH]c2ccccc2c1C(c1ccccn1)N1CCC(C(N)=O)CC1 (centres undefined)		-13.7		inactive
Cc1ccc(NC(=O)CC2Oc3ccc(C)cc3NC2=O)c(C)c1 (centres undefined)	-7.11% (inactive)	7.72		
